NR3A LBD binder – modulators (binders) of human NR3A ligand-binding domain; NR3A LBD differential scanning fluorimetry, Tm shift; 0% = protein alone, 100% = glycine-bound protein; hit rate 2.5% among 340,000; AID 1259313; Tm shift relative to glycine control, % at 25 µM;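 active = melting temperature shift of at least 10% of the positive control shift, at one fixed dose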
KLK7 zymogen act – activates the human kallikrein-7 zymogen; activation, % at 7 µM; hit rate 0.9% among 370,000; P49862; purified proKLK7, EDANS-DABCYL substrate fluorescence; 100% is mature enzyme control, 0% vehicle;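 active = activation above the mean of all tested compounds plus 3 SD, computed per campaign excluding outliers beyond control limits, cut at about 13% in these data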
rCAG binder – binds r(CAG) RNA repeats | inhibition, % at 3 µM | hit rate 1.3% among 370,000 | r(CAG) RNA repeat, TO-PRO-1 dye displacement fluorescence;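 active = inhibition above the plate cutoff, the mean of all test compounds on that plate plus 3 SD, cut at about 35% in these data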;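 also: 0% = DMSO alone and 100% = 100 µM mitoxantrone as full dye displacement; higher means more dye released from RNA so lower well fluorescence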
AHR activator – activators of human aryl hydrocarbon receptor. P35869. AHR-responsive luciferase reporter cells, luminescence. activation, % at 5 µM. hit rate 2.5% among 320,000. AID 2796; in the data active = activation above about 47%;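 also: 0% = vehicle wells and 100% = reference agonist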
Target sequence (P35869 whole entry, looked up): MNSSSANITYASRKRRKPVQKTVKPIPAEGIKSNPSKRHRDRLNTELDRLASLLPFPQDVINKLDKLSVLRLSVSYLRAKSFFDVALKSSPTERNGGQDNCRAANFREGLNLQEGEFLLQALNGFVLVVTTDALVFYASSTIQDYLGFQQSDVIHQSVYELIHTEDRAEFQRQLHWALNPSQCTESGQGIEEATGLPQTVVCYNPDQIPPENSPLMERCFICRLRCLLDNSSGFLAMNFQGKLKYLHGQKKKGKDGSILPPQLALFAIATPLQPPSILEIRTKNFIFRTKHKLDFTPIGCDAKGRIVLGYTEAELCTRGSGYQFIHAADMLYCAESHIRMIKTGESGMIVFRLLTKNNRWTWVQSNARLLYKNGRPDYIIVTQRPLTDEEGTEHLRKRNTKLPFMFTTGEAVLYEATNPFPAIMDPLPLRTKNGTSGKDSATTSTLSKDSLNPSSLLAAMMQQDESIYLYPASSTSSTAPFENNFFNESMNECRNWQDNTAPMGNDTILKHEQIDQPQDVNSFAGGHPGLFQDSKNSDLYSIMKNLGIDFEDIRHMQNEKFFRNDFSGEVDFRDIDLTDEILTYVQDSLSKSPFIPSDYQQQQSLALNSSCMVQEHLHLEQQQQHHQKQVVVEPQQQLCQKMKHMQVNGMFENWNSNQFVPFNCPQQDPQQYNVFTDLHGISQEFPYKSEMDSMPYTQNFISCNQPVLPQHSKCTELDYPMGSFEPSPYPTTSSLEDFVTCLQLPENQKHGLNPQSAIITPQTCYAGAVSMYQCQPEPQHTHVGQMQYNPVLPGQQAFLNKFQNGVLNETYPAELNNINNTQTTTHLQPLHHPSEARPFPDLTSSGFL
ADAM17 inh – inhibitors of human ADAM17; P78536; recombinant ADAM17, EDANS/DABCYL FRET peptide cleavage; inhibition, % at 6.95 µM; hit rate 0.83% among 370,000;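 active = inhibition above the mean of compounds lying between control limits plus 3 SD, set per campaign, cut at about 8.5% in these data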;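 also: 0% = DMSO-only wells as the low control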
ADAM10 inh – inhibits human ADAM10; O14672; recombinant ADAM10, EDANS/DABCYL FRET peptide cleavage, 3 h; inhibition, % at 7 µM; hit rate 0.62% among 370,000;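 active = inhibition above a per-campaign cutoff equal to the mean of compounds falling between control-based bounds plus 3 SD, cut at about 20% in these data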;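 also: 0% = DMSO wells while the 100% control is not disclosed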
ADAM10 confirm – confirmation of inhibitors of human ADAM10; hit rate 1% among 2,100; ADAM10 QFRET peptide cleavage, EDANS fluorescence; shares compounds with ADAM10 inh; inhibition, % at 6.95 µM;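 active = inhibition above about 20% chosen separately for each screening run, limit read from the data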;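 also: 0% = DMSO wells and 100% = marimastat wells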
ADAM17 counter – ADAM17 inhibition, counter-screen for ADAM10 exosite hits | shares compounds with ADAM10 inh | ADAM17 QFRET peptide cleavage, EDANS fluorescence | inhibition, % at 6.95 µM | hit rate 0.5% among 2,100;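 active = mean triplicate inhibition above the solvent-only control wells' mean plus 3 SD, cut at about 12% in these data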;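 also: 0% = DMSO wells and 100% = marimastat wells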
Numbers without * were called inactive; nt = not tested or not shown; ! = not confirmed by another sample. An excerpt weighted towards active compounds, which were near 7% of everything screened.

SMILES	NR3A LBD binder	KLK7 zymogen act	rCAG binder	AHR activator	ADAM17 inh	ADAM10 inh	ADAM10 confirm	ADAM17 counter
Cc1ccc(C#N)c(SCCN2CCCCC2)n1	1	0	3	nt	-4	-8	nt	nt
O=C(C1CCC1)N1CCc2cc(S(=O)(=O)N3CCN(c4ccccc4F)CC3)ccc21	nt	0	6	nt	-1	-6	nt	nt
CCN(c1ccccc1)S(=O)(=O)c1cc(C(=O)Nc2ccc(F)c(F)c2)ccc1F	10*	0	4	7	8	26*	8	3
C[C@@H]1NS(=O)(=O)c2ccc(F)cc2O[C@@H]1c1ccccc1	nt	0	3	nt	3	0	nt	nt
CCOC(=O)c1sc(N(Cc2ccccc2)C(=O)CCl)nc1C	0	0	-8	3	-1	-2	nt	nt
COc1cc(/C=N/Nc2ccccc2[N+](=O)[O-])cc(OC)c1O	-9	1	19	15	0	0	nt	nt
COc1ccc(Cn2c(NC(=O)c3ccccc3)nc(Cc3ccccc3)c2Cc2ccccc2)cc1	nt	-6	6	nt	7	-2	nt	nt
Nc1nc(-c2ccc(Cl)cc2)c(S(=O)(=O)c2ccccc2)s1	-10	0	4	-1	8	20*	0	0
CCCC1CC(C)(c2csc(Nc3ccc(OCC)cc3)n2)OC1=O (centres undefined)	-3	0	-2	4	5	21*	8	2
O=C(NC1CCCN(Cc2ccc(Cl)cc2)C1)c1cccc(F)c1 (centres undefined)	1	0	-7	0	-2	82*	1	0
O=C1C(=O)N(C2CCCC2)C(=O)N1Cc1c(F)cccc1Cl	2	0	-3	1	-1	21*	2	0
CCOC(=O)[C@@H]1[C@H]2COc3ccc(Br)cc3[C@H]2N2C(=O)N(c3ccc(F)cc3)C(=O)[C@]12C	-3	0	-2	-2	4	25*	5	2
CN(C)S(=O)(=O)c1cccc(NC(=O)COC(=O)CCSc2ccc(Cl)cc2)c1	-4	0	4	2	8	21*	3	1
Cc1nn(CCC(=O)NNC(=O)NCc2ccccc2)c(C)c1[N+](=O)[O-]	nt	1	0	nt	-1	-7	nt	nt
Cc1ccc2c(c1)NC(=O)[C@@]1(C)[C@@H](c3ccccc3)[C@H]3COc4ccccc4[C@@H]3N1C2=O	-2	0	7	6	4	27*	10	3
O=C(NCCn1cc(SCc2ccccc2)c2ccccc21)c1c(F)cccc1F	-7	0	4	5	7	24*	5	3
CCOC1=C2[C@@H](CN(S(=O)(=O)c3ccc(C)cc3)[C@H]2c2cccc3ccccc23)[C@H]2C(=O)N(c3ccccc3)C(=O)[C@H]2C1	nt	1	14	nt	6	21*	10	3
O=c1c2ccccc2[nH]c(=S)n1CCN1CCCCC1	-3	0	-2	11	-3	-8	nt	nt
Cc1ccc2c(c1)[nH]c1c(=O)n(CCCN3CCOCC3)cnc12	-1	0	-5	35	-7	-15	nt	nt
CCCCn1c(NCc2cc(C)ccc2O)nc2ccccc21	nt	1	3	nt	6	23*	3	1
COc1ccc(-c2cc(-c3nnc(SCC(=O)Nc4ccccc4-c4ccccc4)n3N)[nH]n2)cc1	nt	1	9	nt	2	6	nt	nt
Nc1nc(SCC(=O)Nc2cccc([N+](=O)[O-])c2)n[nH]1	1	0	2	0	2	-12	nt	nt
CC(C)(C)c1ccc(C(=O)NCCCNC(=O)c2ccco2)cc1	1	-1	-1	6	-3	4	nt	nt
COC(=O)[C@H](CC(C)C)NS(=O)(=O)N(Cc1ccccc1)[C@@H](CC(C)C)C(=O)OC	1	1	-11	-1	-4	12	nt	nt
C[C@H](CO)N1C[C@H](C)[C@H](CN(C)S(=O)(=O)c2ccc(Cl)cc2)OCc2ccccc2-c2c(n(C)c3ccccc23)C1=O	nt	0	11	nt	12*	36*	13	4
SMILES	NR3A LBD binder	KLK7 zymogen act	rCAG binder	AHR activator	ADAM17 inh	ADAM10 inh	ADAM10 confirm	ADAM17 counter
CCN(CC)S(=O)(=O)c1cccc(NC(=O)COc2ccc(F)cc2Br)c1	-4	0	0	0	2	21*	-1	1
CS(=O)(=O)N(CC(=O)Nc1ccccc1Sc1ccccc1)c1cccc(Br)c1	-10	0	6	1	11*	25*	12	4
CCCCC(=O)NC(=S)Nc1ccc(S(=O)(=O)N2CCCC2)cc1	-2	0	-4	1	1	72*	0	0
Cc1nc2cc(NC(=O)N3CC4(C)CC3CC(C)(C)C4)ccc2n1C (centres undefined)	4	0	-5	1	-2	2	nt	nt
Cc1nn(C)c(C(=O)N/N=C/c2cccc(Oc3ccccc3)c2)c1Br	-15	0	-2	1	1	24*	3	1
O=C(CSC1CS(=O)(=O)c2cc([N+](=O)[O-])ccc21)NNC(=O)c1ccccc1 (centres undefined)	1	0	2	-2	6	24*	-1	-1
CC(C)N(Cc1ccccc1)CC(O)COc1ccc(S(=O)(=O)N2CCOCC2)cc1Cl (centres undefined)	0	0	-7	-1	3	13	nt	nt
C[C@@H]1CCN(C2CC2)S(=O)(=O)c2c(cccc2N2CC[C@@H](N(C)C)C2)O1	nt	-1	4	nt	-3	-4	nt	nt
CCOc1ccc(S(=O)(=O)N2CCC(C(=O)N3CCN(C)CC3)CC2)cc1Cl	-1	0	0	1	0	7	nt	nt
CC(C)CC(COCc1cccc(C(F)(F)F)c1)N1CCN(C(=O)c2cccc(C(F)(F)F)c2)CCC1=O (centres undefined)	-13	1	-5	2	7	21*	3	0
Oc1ccccc1-c1cc(-c2cccc(F)c2)n[nH]1	8	0	13	72*	5	21*	4	1
NCCC(=O)Nc1ccc(Cl)cc1C(=O)c1ccc[nH]1	nt	nt	nt	nt	-36	-100	nt	nt
CCNS(=O)(=O)c1ccc(CCC(=O)Nc2cc(Cl)ccc2Oc2ccccc2)cc1	-25	0	0	1	6	21*	4	2
CCCCNC(=O)C[C@H]1C[C@@]2(C(=O)OC)C(=C[C@H](C3CCCC3)O[C@@H]2C)N(Cc2cccc3ccccc23)C1=O	nt	1	7	nt	6	24*	7	2
NC(=O)[C@H]1CC2(CC(c3cccc(NC(=O)CC(c4ccccc4)c4ccccc4)c3)=NO2)CN1C(=O)c1ccccc1C(=O)c1ccccc1 (some centres undefined)	-11	0	24	0	9	20*	8	3

Source: PubChem (several laboratories)
